Source: PubChem BioAssay AID1159580 (chemical genetic matrix, 2015)
Hit rate of the full screen: of about 5,500 compounds, about 2,000 (36%) were called active. Another 18% or so got no clear call; they are omitted. Cut-off read from the data, not from the text of the source: active = normalized growth mostly below about 0.91 (no sharp cut-off); inconclusive = no clear call, values can overlap the other calls; inactive = mostly above about 0.92. This is one part of the list.

Assay: chemical genetic growth profiling, strain panel (AID 1159580);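 note: tested at 20 µM; growth read once vehicle control cultures reached saturation at 30 °C; 1 = growth at the plate median or of vehicle wells; lower values mean less growth of the strain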
Details: growth OD

Measured: normalized growth

C[C@]12CCC(=O)C=C1CCC1C2[C@@H](O)C[C@@]2(C)C1CC[C@]2(O)C(=O)CO (stereo partly drawn)
inactive: S. cerevisiae deletion strains, locus YJR075W, strain HOC1, hits give low values 1.01 | S. cerevisiae deletion strains, locus YKL009W, strain mrt4, hits give low values 0.992 | S. cerevisiae deletion strains, locus YKL068W, hits give low values 1.01 | S. cerevisiae deletion strains, locus YKL085W, strain MDH1 (second series), hits give low values 0.998 | S. cerevisiae deletion strains, locus YKL085W, strain MDH1, hits give low values 0.998 | S. cerevisiae deletion strains, locus YKL160W, strain elf1, hits give low values 0.955 | S. cerevisiae deletion strains, locus YKR001C, strain vps1, hits give low values 0.971 | S. cerevisiae deletion strains, locus YKR026C, strain gcn3, hits give low values 0.993 | S. cerevisiae deletion strains, locus YKR091W, strain srl3, hits give low values 0.999 | S. cerevisiae deletion strains, locus YLL001W, strain dnm1, hits give low values 0.994 | S. cerevisiae deletion strains, locus YLL026W, hits give low values 0.982 | S. cerevisiae deletion strains, locus YLL041C, strain sdh2, hits give low values 0.99 | S. cerevisiae deletion strains, locus YLR027C, strain aat2, hits give low values 1 | S. cerevisiae deletion strains, locus YLR039C, strain RIC1, hits give low values 1.05 | S. cerevisiae deletion strains, locus YLR058C, strain SHM2, hits give low values 1.02 | S. cerevisiae deletion strains, locus YLR102C, strain apc9, hits give low values 0.993 | S. cerevisiae deletion strains, locus YLR113W, strain HOG1, hits give low values 0.99 | S. cerevisiae deletion strains, locus YLR221C, strain rsa3, hits give low values 0.985 | S. cerevisiae deletion strains, locus YLR258W, strain gsy2, hits give low values 0.971 | S. cerevisiae deletion strains, locus YLR262C, strain YPT6 (second series), hits give low values 1 | S. cerevisiae deletion strains, locus YLR262C, strain YPT6, hits give low values 1.08 | S. cerevisiae deletion strains, locus YLR268W, strain sec22, hits give low values 0.977 | S. cerevisiae deletion strains, locus YLR320W, strain mms22, hits give low values 0.986 | S. cerevisiae deletion strains, locus YLR330W, strain CHS5, hits give low values 1.01 | S. cerevisiae deletion strains, locus YLR342W, strain FKS1 (second series), hits give low values 1.01 | S. cerevisiae deletion strains, locus YLR342W, strain FKS1, hits give low values 0.999 | S. cerevisiae deletion strains, locus YLR357W, strain rsc2, hits give low values 0.957 | S. cerevisiae deletion strains, locus YLR370C, strain arc18, hits give low values 1 | S. cerevisiae deletion strains, locus YLR371W, strain rom2, hits give low values 0.971 | S. cerevisiae deletion strains, locus YLR384C, strain iki3, hits give low values 0.998 | S. cerevisiae deletion strains, locus YLR418C, strain cdc73, hits give low values 1.01 | S. cerevisiae deletion strains, locus YML016C, strain PPZ1, hits give low values 1.02 | S. cerevisiae deletion strains, locus YML032C, strain rad52, hits give low values 1.01 | S. cerevisiae deletion strains, locus YML120C, strain ndi1, hits give low values 1.01 | S. cerevisiae deletion strains, locus YML124C, strain tub3, hits give low values 0.994 | S. cerevisiae deletion strains, locus YMR058W, strain fet3, hits give low values 1.01 | S. cerevisiae deletion strains, locus YMR078C, strain ctf18, hits give low values 0.998 | S. cerevisiae deletion strains, locus YMR125W, strain sto1, hits give low values 0.96 | S. cerevisiae deletion strains, locus YMR129W, hits give low values 0.993 | S. cerevisiae deletion strains, locus YMR205C, strain PFK2, hits give low values 0.967 | S. cerevisiae deletion strains, locus YMR223W, strain ubp8, hits give low values 0.993 | S. cerevisiae deletion strains, locus YMR231W, strain pep5, hits give low values 1 | S. cerevisiae deletion strains, locus YMR263W, strain SAP30, hits give low values 1.02 | S. cerevisiae deletion strains, locus YMR307W, strain GAS1, hits give low values 1.04 | S. cerevisiae deletion strains, locus YNL067W, strain RPL9B, hits give low values 1.02 | S. cerevisiae deletion strains, locus YNL071W, strain lat1, hits give low values 1.01 | S. cerevisiae deletion strains, locus YNL153C, strain GIM3, hits give low values 1.03 | S. cerevisiae deletion strains, locus YNL183C, strain NPR1, hits give low values 0.939 | S. cerevisiae deletion strains, locus YNL209W, strain ssb2, hits give low values 0.99 | S. cerevisiae deletion strains, locus YNL233W, strain BNI4, hits give low values 1.02 | S. cerevisiae deletion strains, locus YNL248C, strain rpa49, hits give low values 0.989 | S. cerevisiae deletion strains, locus YNL250W, strain rad50, hits give low values 1.01 | S. cerevisiae deletion strains, locus YNL271C, strain bni1, hits give low values 0.995 | S. cerevisiae deletion strains, locus YNL298W, strain CLA4, hits give low values 1.01 | S. cerevisiae deletion strains, locus YNL307C, strain MCK1, hits give low values 0.995 | S. cerevisiae deletion strains, locus YNL322C, strain KRE1 (second series), hits give low values 0.969 | S. cerevisiae deletion strains, locus YNL322C, strain KRE1, hits give low values 1.01 | S. cerevisiae deletion strains, locus YNR049C, strain mso1, hits give low values 0.999 | S. cerevisiae deletion strains, locus YNR052C, strain pop2, hits give low values 0.999 | S. cerevisiae deletion strains, locus YOL012C, strain htz1 0.617 | S. cerevisiae deletion strains, locus YOL147C, strain pex11, hits give low values 1.02 | S. cerevisiae deletion strains, locus YOR001W, strain rrp6, hits give low values 1.01 | S. cerevisiae deletion strains, locus YOR061W, strain CKA2, hits give low values 1.02 | S. cerevisiae deletion strains, locus YOR069W, strain VPS5, hits give low values 1.01 | S. cerevisiae deletion strains, locus YOR070C, strain gyp1, hits give low values 0.966 | S. cerevisiae deletion strains, locus YOR080W, strain dia2, hits give low values 1.01 | S. cerevisiae deletion strains, locus YOR083W, strain WHI5, hits give low values 0.945 | S. cerevisiae deletion strains, locus YOR106W, strain vam3, hits give low values 0.971 | S. cerevisiae deletion strains, locus YOR136W, strain idh2, hits give low values 0.985 | S. cerevisiae deletion strains, locus YOR144C, strain elg1, hits give low values 0.995 | S. cerevisiae deletion strains, locus YOR184W, strain ser1, hits give low values 0.993 | S. cerevisiae deletion strains, locus YOR231W, strain MKK1, hits give low values 0.99 | S. cerevisiae deletion strains, locus YOR265W, strain rbl2, hits give low values 0.985 | S. cerevisiae deletion strains, locus YOR270C, strain vph1, hits give low values 0.996 | S. cerevisiae deletion strains, locus YOR290C, strain snf2, hits give low values 0.983 | S. cerevisiae deletion strains, locus YOR316C, strain cot1, hits give low values 0.994 | S. cerevisiae deletion strains, locus YPL051W, strain arl3, hits give low values 0.927 | S. cerevisiae deletion strains, locus YPL055C, strain LGE1, hits give low values 1.02 | S. cerevisiae deletion strains, locus YPL078C, strain atp4, hits give low values 0.97 | S. cerevisiae deletion strains, locus YPL106C, strain sse1, hits give low values 0.926 | S. cerevisiae deletion strains, locus YPL240C, strain hsp82, hits give low values 0.992 | S. cerevisiae deletion strains, locus YPL256C, strain CLN2, hits give low values 0.949 | S. cerevisiae deletion strains, locus YPR119W, strain clb2, hits give low values 0.99 | S. cerevisiae deletion strains, locus YPR141C, strain kar3, hits give low values 0.999 | S. cerevisiae deletion strains, locus YPR163C, strain tif3, hits give low values 0.986 | S. cerevisiae deletion strains, locus YPR167C, strain met16, hits give low values 0.991 | S. cerevisiae deletion strains, strain wtn01, hits give low values 0.972 | S. cerevisiae strains, strain wild type, hits give low values 1.02
